What was measured:
Assay in all cases: log2 ratio of Biotin-Ahx-Ub-VS probe labelling (fragment/DMSO); higher = less target engagement (more negative = stronger competition), active = hit call of the paper (q ≤ 0.05, log2 ratio ≤ -1)
Conditions in all cases: compound concentration: 200 uM; treatment time: 3 h
OTUD6B = biological target: T1, OTUD6B (UniProt Q8N6M0)
T1 sequence (whole entry): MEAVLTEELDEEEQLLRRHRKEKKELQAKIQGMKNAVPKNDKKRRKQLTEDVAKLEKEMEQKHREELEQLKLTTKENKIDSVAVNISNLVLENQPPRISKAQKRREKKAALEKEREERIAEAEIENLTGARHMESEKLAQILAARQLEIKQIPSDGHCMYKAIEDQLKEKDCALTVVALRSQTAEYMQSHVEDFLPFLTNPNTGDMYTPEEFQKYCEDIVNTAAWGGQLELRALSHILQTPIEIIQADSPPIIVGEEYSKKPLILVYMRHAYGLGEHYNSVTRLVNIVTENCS
How it was run: (§1)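 Fragment (200 µM) or vehicle was incubated for 3 h with triplicate HEK293T lysate samples of 495 µg, which were then treated with Biotin-Ahx-Ub-VS at 0.5 µM final for 1 h. Labelled DUBs were enriched on NeutrAvidin, digested with LysC and trypsin, and analysed by diaPASEF LC-MS/MS. Values are average log2 fragment/vehicle ratios from an unpaired t-test on global-median-normalised Spectronaut label-free quantities, using proteins with ≥2 unique peptides.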

OTUD7B = biological target: T2, OTUD7B (UniProt Q6GQQ9)
T2 sequence (whole entry): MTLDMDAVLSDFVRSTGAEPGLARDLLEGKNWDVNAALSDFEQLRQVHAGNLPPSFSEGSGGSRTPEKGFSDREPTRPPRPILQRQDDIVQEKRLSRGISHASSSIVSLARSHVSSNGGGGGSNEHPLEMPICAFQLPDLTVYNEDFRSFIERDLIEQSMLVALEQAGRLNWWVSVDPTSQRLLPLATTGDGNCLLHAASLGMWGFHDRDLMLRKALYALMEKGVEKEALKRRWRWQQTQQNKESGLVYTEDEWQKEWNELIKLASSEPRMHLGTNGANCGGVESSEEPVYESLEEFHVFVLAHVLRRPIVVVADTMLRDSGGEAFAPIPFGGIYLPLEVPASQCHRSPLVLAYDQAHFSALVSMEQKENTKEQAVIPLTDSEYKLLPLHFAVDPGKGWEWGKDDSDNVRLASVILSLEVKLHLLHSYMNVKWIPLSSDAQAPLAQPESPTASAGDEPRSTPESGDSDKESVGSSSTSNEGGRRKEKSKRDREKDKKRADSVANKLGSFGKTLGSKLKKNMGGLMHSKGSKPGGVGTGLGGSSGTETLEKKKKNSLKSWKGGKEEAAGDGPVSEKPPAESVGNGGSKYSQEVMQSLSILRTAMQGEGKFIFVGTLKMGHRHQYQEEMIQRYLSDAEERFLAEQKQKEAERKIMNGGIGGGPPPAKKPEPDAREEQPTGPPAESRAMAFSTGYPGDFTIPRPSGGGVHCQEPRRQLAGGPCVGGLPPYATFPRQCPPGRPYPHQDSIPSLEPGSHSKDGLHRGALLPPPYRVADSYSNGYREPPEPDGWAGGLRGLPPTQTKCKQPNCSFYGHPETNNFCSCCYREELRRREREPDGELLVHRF
How it was run: as §1

PRPF8 = PRPF8 (UniProt Q6P2Q9)
How it was run: as §1

PSMD7 = biological target: T3, PSMD7 (UniProt P51665)
T3 sequence (whole entry): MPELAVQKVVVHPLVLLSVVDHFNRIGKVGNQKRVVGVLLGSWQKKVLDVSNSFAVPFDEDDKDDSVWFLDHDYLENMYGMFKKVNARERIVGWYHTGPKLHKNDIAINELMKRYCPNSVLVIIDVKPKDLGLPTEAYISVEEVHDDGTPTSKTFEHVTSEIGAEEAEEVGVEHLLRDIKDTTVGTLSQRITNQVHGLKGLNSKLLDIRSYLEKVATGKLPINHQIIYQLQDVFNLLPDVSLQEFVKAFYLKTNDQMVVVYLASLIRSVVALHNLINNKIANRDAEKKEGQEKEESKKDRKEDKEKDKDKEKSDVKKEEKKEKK
How it was run: as §1

UCHL1 = UCHL1 (UniProt P09936)
How it was run: as §1

UCHL3 = biological target: T4, UCHL3 (UniProt P15374)
T4 sequence (whole entry): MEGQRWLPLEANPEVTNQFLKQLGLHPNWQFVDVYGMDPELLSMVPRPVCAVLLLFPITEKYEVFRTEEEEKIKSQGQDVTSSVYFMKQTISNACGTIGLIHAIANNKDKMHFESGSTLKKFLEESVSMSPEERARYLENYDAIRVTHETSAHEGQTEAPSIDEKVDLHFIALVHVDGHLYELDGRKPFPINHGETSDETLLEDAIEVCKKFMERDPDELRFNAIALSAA
How it was run: as §1

UCHL5 = biological target: T5, UCHL5 (UniProt Q9Y5K5)
T5 sequence (whole entry): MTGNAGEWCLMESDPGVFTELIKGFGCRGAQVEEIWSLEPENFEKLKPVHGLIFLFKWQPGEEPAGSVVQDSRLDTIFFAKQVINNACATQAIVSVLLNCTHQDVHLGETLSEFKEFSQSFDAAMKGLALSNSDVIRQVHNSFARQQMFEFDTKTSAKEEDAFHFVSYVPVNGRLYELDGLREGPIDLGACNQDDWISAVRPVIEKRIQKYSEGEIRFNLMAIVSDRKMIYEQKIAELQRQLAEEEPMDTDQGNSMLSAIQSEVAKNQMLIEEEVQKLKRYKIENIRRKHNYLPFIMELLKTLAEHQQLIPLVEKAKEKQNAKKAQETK
How it was run: as §1

USP10 = USP10 (UniProt Q14694)
How it was run: as §1

USP15 = biological target: T6, USP15 (UniProt Q9Y4E8)
T6 sequence (whole entry): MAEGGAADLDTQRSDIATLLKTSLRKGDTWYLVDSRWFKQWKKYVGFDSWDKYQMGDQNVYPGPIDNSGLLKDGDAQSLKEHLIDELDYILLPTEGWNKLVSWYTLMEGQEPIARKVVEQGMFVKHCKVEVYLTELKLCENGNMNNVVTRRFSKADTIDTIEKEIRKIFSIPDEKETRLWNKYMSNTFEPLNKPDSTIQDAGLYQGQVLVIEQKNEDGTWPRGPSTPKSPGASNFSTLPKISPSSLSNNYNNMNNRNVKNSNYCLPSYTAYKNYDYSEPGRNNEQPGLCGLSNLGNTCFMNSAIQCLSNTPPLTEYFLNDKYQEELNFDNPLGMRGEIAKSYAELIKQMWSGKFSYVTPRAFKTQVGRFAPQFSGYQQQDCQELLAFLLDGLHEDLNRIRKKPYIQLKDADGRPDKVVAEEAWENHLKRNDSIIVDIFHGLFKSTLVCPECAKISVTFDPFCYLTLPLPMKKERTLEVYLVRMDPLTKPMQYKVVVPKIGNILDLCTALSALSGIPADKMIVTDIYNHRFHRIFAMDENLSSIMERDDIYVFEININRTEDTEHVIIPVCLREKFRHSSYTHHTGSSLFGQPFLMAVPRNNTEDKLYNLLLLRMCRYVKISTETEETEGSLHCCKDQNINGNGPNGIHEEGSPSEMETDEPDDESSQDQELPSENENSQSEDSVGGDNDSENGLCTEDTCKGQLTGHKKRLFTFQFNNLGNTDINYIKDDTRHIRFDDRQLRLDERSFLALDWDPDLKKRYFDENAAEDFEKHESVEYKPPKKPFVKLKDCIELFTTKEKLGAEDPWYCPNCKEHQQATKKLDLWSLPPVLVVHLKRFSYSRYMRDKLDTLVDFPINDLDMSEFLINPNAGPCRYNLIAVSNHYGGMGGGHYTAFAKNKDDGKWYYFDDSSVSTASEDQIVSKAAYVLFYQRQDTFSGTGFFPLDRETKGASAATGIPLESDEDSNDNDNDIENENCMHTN
How it was run: as §1

USP16 = USP16 (UniProt Q9Y5T5)
How it was run: as §1

Measured: log2 ratio of Biotin-Ahx-Ub-VS probe labelling

Sequence of USP16 (Q9Y5T5 whole entry, looked up): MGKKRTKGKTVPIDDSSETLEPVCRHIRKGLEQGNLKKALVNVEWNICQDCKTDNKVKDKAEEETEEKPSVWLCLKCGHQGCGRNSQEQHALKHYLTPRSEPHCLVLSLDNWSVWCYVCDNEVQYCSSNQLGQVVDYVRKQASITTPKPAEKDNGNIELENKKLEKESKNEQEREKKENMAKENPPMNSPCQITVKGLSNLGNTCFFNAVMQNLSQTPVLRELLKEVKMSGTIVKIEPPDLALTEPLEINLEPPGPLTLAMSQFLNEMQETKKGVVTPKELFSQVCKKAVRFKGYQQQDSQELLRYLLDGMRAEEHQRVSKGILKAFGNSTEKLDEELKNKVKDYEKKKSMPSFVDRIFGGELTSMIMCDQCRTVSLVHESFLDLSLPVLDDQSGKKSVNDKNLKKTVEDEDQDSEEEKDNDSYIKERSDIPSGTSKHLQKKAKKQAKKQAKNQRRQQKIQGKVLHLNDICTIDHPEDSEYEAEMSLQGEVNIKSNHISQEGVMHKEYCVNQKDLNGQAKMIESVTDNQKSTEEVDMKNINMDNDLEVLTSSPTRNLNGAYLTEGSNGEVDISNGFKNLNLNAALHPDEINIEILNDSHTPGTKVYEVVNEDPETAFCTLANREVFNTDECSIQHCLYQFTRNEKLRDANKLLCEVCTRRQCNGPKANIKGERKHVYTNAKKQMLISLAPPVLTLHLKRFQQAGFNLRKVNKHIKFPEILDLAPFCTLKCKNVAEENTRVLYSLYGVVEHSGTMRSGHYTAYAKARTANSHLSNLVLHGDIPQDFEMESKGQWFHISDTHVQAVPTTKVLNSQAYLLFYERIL
Sequence of USP10 (Q14694 whole entry): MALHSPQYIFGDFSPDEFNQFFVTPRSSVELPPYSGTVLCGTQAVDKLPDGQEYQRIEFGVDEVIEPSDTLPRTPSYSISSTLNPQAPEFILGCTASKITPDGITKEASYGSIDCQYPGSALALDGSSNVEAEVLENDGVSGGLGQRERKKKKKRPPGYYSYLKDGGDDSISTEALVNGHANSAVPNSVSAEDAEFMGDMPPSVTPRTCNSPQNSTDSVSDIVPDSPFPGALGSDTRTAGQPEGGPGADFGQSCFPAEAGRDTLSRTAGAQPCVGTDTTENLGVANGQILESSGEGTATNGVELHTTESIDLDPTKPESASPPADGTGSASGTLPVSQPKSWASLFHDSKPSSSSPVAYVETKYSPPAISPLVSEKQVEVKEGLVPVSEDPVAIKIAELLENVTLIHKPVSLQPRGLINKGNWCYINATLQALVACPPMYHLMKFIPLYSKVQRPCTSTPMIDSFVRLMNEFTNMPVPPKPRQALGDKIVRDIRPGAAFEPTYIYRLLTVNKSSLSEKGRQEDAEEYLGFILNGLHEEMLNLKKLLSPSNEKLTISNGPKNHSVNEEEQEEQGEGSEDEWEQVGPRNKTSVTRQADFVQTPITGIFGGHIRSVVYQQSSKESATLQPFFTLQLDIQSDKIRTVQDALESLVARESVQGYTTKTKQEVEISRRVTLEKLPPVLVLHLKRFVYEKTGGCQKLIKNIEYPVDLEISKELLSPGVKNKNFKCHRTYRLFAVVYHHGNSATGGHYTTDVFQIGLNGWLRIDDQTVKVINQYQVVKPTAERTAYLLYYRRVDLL
Sequence of UCHL1 (P09936 whole entry, looked up): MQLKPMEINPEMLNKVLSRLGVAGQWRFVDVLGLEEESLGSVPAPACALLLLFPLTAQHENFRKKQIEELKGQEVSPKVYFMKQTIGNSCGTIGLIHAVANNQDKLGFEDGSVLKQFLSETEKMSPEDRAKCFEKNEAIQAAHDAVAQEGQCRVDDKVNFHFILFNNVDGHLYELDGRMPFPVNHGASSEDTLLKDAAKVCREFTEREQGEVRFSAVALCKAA

O=C(CCl)N1CCc2nc[nH]c2C1c1ccc(Cl)cc1 (stereo not given)
inactive: OTUD6B -0.263 | PRPF8 -0.0118 | PSMD7 -0.165 | UCHL1 -0.466 | UCHL3 0.28 | UCHL5 -0.221 | USP10 -0.161 | USP15 -0.182 | USP16 -0.287
active: OTUD7B -1.05

Reference: the supplement of paper PMC11732987, “Enantioselective OTUD7B fragment discovery through chemoproteomics screening and high-throughput optimisation” (Communications Chemistry, 2025)
